Experiment [1] is described as follows: NCI Yeast Anticancer Drug Screen. Data for the rad50 strain (AID 155).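 Further: 0% = growth of vehicle-only cultures of the same strain.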 To be noted: S. cerevisiae rad50 strain growth inhibition; at 50.0 µM; stronger effect = higher value. The method in brief:
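Vehicle-treated cultures provide the reference for the growth inhibition reported for compound-exposed, repair-deficient yeast.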

Experiment [2] can be described thus: NCI Yeast Anticancer Drug Screen. Data for the mec2-1 strain (AID 157). Particulars: S. cerevisiae mec2-1 strain, at 50.0 µM, stronger effect = higher value. The essentials: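 Each compound was tested on mec2-1 yeast, a strain altered in DNA damage repair or cell cycle control. Growth inhibition is reported relative to vehicle.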
Experiment [3] in a line: NCI Yeast Anticancer Drug Screen. Data for the sgs1 mgt1 strain (AID 161).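 Further: 0% = growth of cultures given vehicle only.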 Particulars: S. cerevisiae sgs1 mgt1 strain, at 50.0 µM, stronger effect = higher value. The method in brief: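 Mutant yeast exposed to compound; growth scored against vehicle-only wells.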
The nature of experiment [4]: NCI Yeast Anticancer Drug Screen. Data for the cln2 rad14 strain (AID 165).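 Further: 0% = growth equal to vehicle treated cultures.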 To be noted: S. cerevisiae cln2 rad14 strain, at 50.0 µM, stronger effect = higher value. The essentials:
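Test compounds were added to cln2 rad14 yeast cultures; inhibition of growth was then determined by comparison with vehicle treatment.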

The nature of experiment [5]: NCI Yeast Anticancer Drug Screen. Data for the bub3 strain (AID 167). Particulars: S. cerevisiae bub3 mutant strain, at 50.0 µM, stronger effect = higher value. The method in brief: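 Mutant yeast screening strain plus compound; vehicle-treated cultures serve as the 0% inhibition reference.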
Experiment [6] can be described thus: NCI Yeast Anticancer Drug Screen. Data for the mlh1 rad18 strain (AID 175). To be noted: S. cerevisiae mlh1 rad18 strain growth inhibition; at 50.0 µM; stronger effect = higher value. The essentials: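 Inhibition values reflect reduced growth of mutant yeast versus vehicle-treated controls following compound exposure; the mutations affect DNA damage repair.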

Each structure is given as a SMILES string. About 79,000 compounds went through this panel and 15% of them were active in at least one assay; those are over-represented in the sample as a whole. Values without a mark were called inactive. The source made the active and inactive calls. No stated cut-off is given here; in the data, active means growth inhibition above about 70%; inactive means the rest.

As to `C=C1CC2OC(=O)C(=C)C2C(OC(=O)c2ccccc2)/C=C(\C)CCC1OC(=O)c1ccccc1` (stereo not given), the growth inhibition in experiment [1] was -13.7%; in experiment [2] it was -3.25%; in experiment [3], -11.2%; in experiment [4], -39.3%; in experiment [5], -0.85%; in experiment [6], -21.4%.
Turning to `CC(=O)Nc1ccc(S(=O)(=O)N/N=c2/sc3ccccc3n2C)cc1N`, the growth inhibition was -4.6% in experiment [1]; -2.7% in experiment [2]; -3.8% in experiment [3]; 15.2% in experiment [4]; -8.75% in experiment [5]; 3.2% in experiment [6].
In the case of `CCN(CC)c1cc(-c2ccccc2)oc(=O)c1Cl`, the growth inhibition in experiment [1] is 25.8%; in experiment [2], -10.3%; in experiment [3], 13.6%; in experiment [4], 9.4%; in experiment [5] it was 16.5%; in experiment [6], 20.6%.
On to `Nc1ccc2nc3c4ccccc4c(O)n3nc2c1`, for which the growth inhibition was -18.5% in experiment [1]; -9.15% in experiment [2]; -18.6% in experiment [3]; -47.9% in experiment [4]; -6.2% in experiment [5]; 14.6% in experiment [6].
As to `CC(C)(C)OC(=O)c1cccc(C(=O)OC(C)(C)C)c1`, the growth inhibition is 0.6% in experiment [1]; 41.6% in experiment [2]; 32.2% in experiment [3]; -9.7% in experiment [4]; 39.1% in experiment [5]; 17.3% in experiment [6].
Take `NC(N)=Nc1cccc2ccccc12`: the growth inhibition was -1.45% in experiment [1]; 0.85% in experiment [2]; -5.65% in experiment [3]; -12.8% in experiment [4]; -0.45% in experiment [5]; -5.15% in experiment [6].
Consider `O=c1cc(-c2cccc3ccccc23)[nH]c2ncccc12`, for which the growth inhibition was -13.3% in experiment [1]; -10.7% in experiment [2]; -21.9% in experiment [3]; 13.9% in experiment [4]; -9.3% in experiment [5]; -29.5% in experiment [6].
As for `NCCSS(=O)(=O)CCN`, the growth inhibition in experiment [1] was -17.4%; in experiment [2], -4.6%; in experiment [3], 18.4%; in experiment [4], -18.4%; in experiment [5], 1.95%; in experiment [6], 3.4%.
`Nc1cc(=O)[nH]c(N)n1`: the growth inhibition is 10.2% in experiment [1]; -23.9% in experiment [2]; -19.6% in experiment [3]; -83.9% in experiment [4]; -5% in experiment [5]; -21.9% in experiment [6].
Take `CC1=CC(=O)/C(=C/n2c(=S)sc3ccccc32)C(=O)O1`: the growth inhibition in experiment [1] is -27.4%; in experiment [2], 7.1%; in experiment [3], 27.9%; in experiment [4], 23%; in experiment [5], -29.9%; in experiment [6], 14.6%.
`O=C1CC(=O)N(c2ccccc2)N1`: the growth inhibition in experiment [1] was 35.2%; in experiment [2] it was 7.45%; in experiment [3], 45%; in experiment [4], 19.9%; in experiment [5], 35.1%; in experiment [6], 16.9%.
As for `CC1C2c3ccccc3C(c3ccccc32)C1CN1C(CCO)COC1c1ccccc1` (stereo not given), the growth inhibition in experiment [1] was 4.05%; in experiment [2] it was 8.9%; in experiment [3], -3.25%; in experiment [4], -1.75%; in experiment [5] it was 1.4%; in experiment [6], 7.6%.
Consider `Nc1nc(Cl)c2ncn(C3OC(CO)C(O)C3O)c2n1` (stereo not given), for which the growth inhibition in experiment [1] was -8.1%; in experiment [2], -3.65%; in experiment [3] it was -1.9%; in experiment [4], -34.5%; in experiment [5] it was -5.2%; in experiment [6] it was 1.4%.
`O=C1CS/C(=N/C(=O)Nc2ccc(Cl)cc2)N1`: the growth inhibition was -1.9% in experiment [1]; 32.5% in experiment [2]; 16.1% in experiment [3]; -9.55% in experiment [4]; -6.95% in experiment [5]; 14.5% in experiment [6].
As to `O=C(O)c1cc(C(=O)Nc2cccc3ccccc23)c(C(=O)O)cc1C(=O)Nc1cccc2ccccc12`, the growth inhibition in experiment [1] is 14.6%; in experiment [2], 24.1%; in experiment [3], 17.6%; in experiment [4], -5.4%; in experiment [5] it was 6.4%; in experiment [6] it was 22.8%.
On to `CC(C)(C)c1ccc(-c2nc3ccc(Cl)cc3c(=O)o2)cc1`, for which the growth inhibition was -26.6% in experiment [1]; -24.5% in experiment [2]; -7.85% in experiment [3]; -48.3% in experiment [4]; -17.6% in experiment [5]; 0.45% in experiment [6].
For the compound `O=C(CNc1ccccc1)c1ccc(O)c(C(=O)O)c1` (tested in a mixture with another compound), the growth inhibition in experiment [1] was -8.5%; in experiment [2], -12.3%; in experiment [3], -11.3%; in experiment [4], -5.35%; in experiment [5], -0.7%; in experiment [6] it was 0.95%.
For the compound `CCN(CC)CCNc1ccc2ncn3c4ccccc4c(=O)c1c23`, the growth inhibition in experiment [1] was 19.9%; in experiment [2], 8.85%; in experiment [3], -16.1%; in experiment [4] it was 33.1%; in experiment [5] it was 29.1%; in experiment [6], 42.9%.
`C[CH2][Ge]([CH2]C)[CH2]C.C[CH2][Ge]([Cl])[CH2]C`: the growth inhibition in experiment [1] was 76.3% (active); in experiment [2], 3.45%; in experiment [3], 52.9%; in experiment [4] it was -10.2%; in experiment [5], 41.8%; in experiment [6], 74.5% (active).
As to `C=CC[N+]12CC=C3COC(=O)C(C)(O)C(C)(O)C(C)C(=O)OC(CC1)C32` (stereo not given), the growth inhibition in experiment [1] was 0.4%; in experiment [2], -0.2%; in experiment [3], 0.4%; in experiment [4], -25.9%; in experiment [5], -3.55%; in experiment [6], -5.65%.

For the origin of these results see PubChem BioAssay (NCI).
